Shown is part of a subset that was picked to be rich in hits.
Chlamy TAG: algal TAG accumulation induction; hit rate 0.84% among 44,000; calls only at 10 µM (by protocol); Chlamydomonas reinhardtii TAG, Nile Red fluorescence, 72 h; AID 1159537; call rule not given here;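 note: hits raise Nile Red signal meaning more stored TAG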
An asterisk follows results filed as active; i = inactive; + = active, no number.

SMILES | Chlamy TAG
CN(C)CCCN1C(=O)C(O)=C(C(=O)c2ccco2)C1c1cccc([N+](=O)[O-])c1 (configuration not stated) | i
COc1ccc(CN2CCN(Cc3ccccc3)CC2)c(OC)c1OC | +
C/C(=C\c1ccccc1)CN1CCOCC1 | i
N#C/C(=C/c1ccc(F)cc1)c1ccc([N+](=O)[O-])cc1 | i
Cc1cc(C(C)(C)C)ccc1OCCOCCN1CCN(C)CC1 | +
CC1CCN(S(=O)(=O)c2ccc(Br)c(C(=O)O)c2)CC1 | i
CN1CCN(CCCOc2ccc(C(C)(C)c3ccccc3)cc2)CC1 | i
Clc1cccc(N2CCN(Cc3cccs3)CC2)c1 | i
c1ccc(N2CCN(Cc3ccsc3)CC2)nc1 | i
CCCOc1ccc(Cn2c(CO)nc3ccccc32)cc1 | i
Cc1ccc(Cl)cc1NC(=O)C1C2C=CC(O2)C1C(=O)O (configuration not stated) | i
Cc1cc(Br)ccc1OCc1nc(-c2ccc([N+](=O)[O-])cc2)no1 | i
O=C(NCCN1CCOCC1)NC12CC3CC(CC(C3)C1)C2 | i
CC(=O)Nc1ccc(N2C(=O)CC(NCc3cccnc3)C2=O)cc1 (configuration not stated) | i
CC(O)c1nc2cc([N+](=O)[O-])ccc2n1C (configuration not stated) | i
COc1ccc(Cl)cc1NS(=O)(=O)c1cc(Cl)ccc1OC | i
Clc1cc(Br)ccc1OCCCN1CCCC1 | i
C1=CC2CC1CC2CN1CCOCC1 (configuration not stated) | i
Cc1ccc(OCc2nnc(SCC(=O)Nc3ccc(Cl)cc3C)o2)cc1 | i
Cc1c(C(=O)Nc2ccc(F)c(Cl)c2)cccc1[N+](=O)[O-] | i
CCOc1ccc(OCC)c(C2C(C#N)=C(N)Oc3c2c(C)nn3-c2ccccc2)c1 (configuration not stated) | i
CC1(C)CC(=O)C2=C(C1)OC(N)=C(C#N)C2c1ccc(F)c(Br)c1 (configuration not stated) | i
COc1ccc(CN2CCCC(O)C2)cc1C (configuration not stated) | i
Clc1ccccc1-c1nnc(-c2ccccc2)o1 | +
COc1ccccc1N1CCN(C2CCN(CCCc3ccccc3)CC2)CC1 | i
SMILES | Chlamy TAG
COc1cc(Cl)c(S(=O)(=O)NCCCN2CCOCC2)cc1Cl | +
Cc1ccnc(Nc2nc(-c3ccc(Cl)c(Cl)c3)cs2)c1 | i
COc1ccc(S(=O)(=O)N(CC(=O)N2CCCC2)c2cc(C)cc(C)c2)cc1OC | i
C/C=C(\C)CN1CCN(c2cc(C)ccc2C)CC1 | i
O=C(Nc1ccc(S(=O)(=O)N2CCCCC2)cc1)c1cccc([N+](=O)[O-])c1 | i
CC(=O)N(C1=C(N(C)C)C(=O)c2ccccc2C1=O)c1cccc(Cl)c1 | i
CCOc1ccc(N(C(C)C(=O)Nc2cc(Cl)ccc2C)S(C)(=O)=O)cc1 (configuration not stated) | i
N#Cc1c(NC(=O)c2ccc(Cl)cc2Cl)sc2c1CCCCC2 | i
COc1cccc(C(=O)COc2ccc(C)c(C)c2)c1 | i
Cc1c(NS(=O)(=O)c2cccs2)c(=O)n(-c2ccccc2)n1C | i
CC(C)CN1CCC(C(=O)N2CCN(c3ccccc3F)CC2)CC1 | i
OC(COc1ccc(Br)cc1)CN1CCOCC1 (configuration not stated) | i
COc1ccc(N(CC(=O)Nc2ccccc2C(=O)NC(C)C)S(C)(=O)=O)cc1 | i
Cc1cc(C)c(S(=O)(=O)N2CCN(C)CC2)cc1Br | +
O=C(O)CN1C(=O)C(=O)C(=C(O)c2ccc([N+](=O)[O-])cc2)C1c1ccc(Cl)cc1 (configuration not stated) | i
COc1ccc(CNC(=O)CSc2nnc(-c3cccc(OC)c3)n2C)cc1 | i
O=S(=O)(c1ccc(F)cc1)N1CCN(C2CCCCC2)CC1 | +
CC1CCCC(NC2CCN(Cc3ccccc3)CC2)C1 (configuration not stated) | i
COCCN1C(=O)C(=O)C(=C(O)c2ccc(Cl)cc2)C1c1ccccc1F (configuration not stated) | i
CN1CCN(CCOc2ccc(C(C)(C)c3ccccc3)cc2)CC1 | +
CC(C(=O)NCc1cccnc1)N(c1ccccc1)S(C)(=O)=O (configuration not stated) | i
COc1cc(CN2CCN(c3ccccc3)CC2)ccc1OCc1ccccc1 | i
O=[N+]([O-])c1ccc(OCC(O)CN(C2CCCCC2)C2CCCCC2)cc1 (configuration not stated) | i
O=C(CCN1C(=O)c2ccccc2C1=O)NC1CCCC1 | i
CN(C)C1=C(Nc2cccc(Cl)c2)C(=O)c2ccccc2C1=O | i
SMILES | Chlamy TAG
N#CC(=CC=Cc1ccccc1)c1nc2ccccc2[nH]1 | i
O=C(C1CCCCC1)N1CCN(c2ccccc2F)CC1 | i
COc1ccc(NC(=O)c2cc3nc(-c4ccccc4)cc(C)n3n2)c(OC)c1 | i
Clc1ccc(SCCCn2ccnc2)cc1 | i
Cc1c(NC(=O)C23CC4CC(CC(C4)C2)C3)c(=O)n(-c2ccccc2)n1C | i
Cc1ccc(C(=O)NC(C)C2CC3CCC2C3)s1 (configuration not stated) | +
O=C(Nc1ccc(Cl)cc1Cl)c1ccccc1 | i
O=C(Nc1ccccc1C#Cc1ccccc1)c1cccc([N+](=O)[O-])c1 | i
O=[N+]([O-])c1ccc(CN2CCN(C3CCCCCC3)CC2)cc1 | +
CN1CCC(N(C)Cc2cc(F)ccc2F)CC1 | i
CC(=O)c1cccc(NC(=O)c2ccc(NS(=O)(=O)c3ccccc3)cc2)c1 | i
COc1ccc(Cl)cc1NC(=O)COc1ccc(C(C)(C)C)cc1 | i
Clc1ccc(OCCOCCN2CCOCC2)c(Br)c1 | +
CN(CCO)C12CC3CC(CC(C3)C1)C2 | i
Cn1c(SCC(=O)NCc2ccccc2)nnc1-c1ccc(C(C)(C)C)cc1 | +
COc1cccc(N2C(=O)CC(N3CCN(c4ccccc4)CC3)C2=O)c1 (configuration not stated) | i
CCN(CC)C(=O)C1CCCN(Cc2ccc(Cl)cc2)C1 (configuration not stated) | i
CC(=O)N(C1=C(N(C)C)C(=O)c2ccccc2C1=O)c1ccc(Cl)c(Cl)c1 | +
Cc1ccccc1C(=O)Nc1ccc([N+](=O)[O-])cc1 | i
O=C(CCCc1ccccc1)NC1C2CC3CC(C2)CC1C3 (configuration not stated) | i
COc1cc(NS(=O)(=O)c2ccc([N+](=O)[O-])cc2)c(OC)cc1NC(=O)c1ccccc1 | i
CC(=O)Nc1nc(-c2ccc(Cl)cc2)cs1 | i
Cn1c(SCCCC(=O)c2ccc(F)cc2)nnc1-c1ccccc1 | i
Cc1ccc(-c2nnc(-c3ccccc3Cl)o2)cc1 | i
COc1ccc(CN(C)C2CCN(C)CC2)c(OC)c1OC | i
SMILES | Chlamy TAG
COc1cc(C(=O)Nc2nc3c(s2)CCCC3)cc(OC)c1OC | +
COc1ccc(OC)c(CN2CCN(Cc3ccc(OC)c(OC)c3)CC2)c1 | i
CCN(CC)c1ccc2c(c1)oc1nc(=N)c(C#N)c3[nH]c(N)c(C#N)c2c13 | i
CCN(Cc1ccccc1)C(=O)C1CCN(CC2CC=CCC2)CC1 (configuration not stated) | i
CC1CCCN(C2CCN(S(=O)(=O)c3ccc(F)cc3)CC2)C1 (configuration not stated) | +
N#C/C(=C\c1cccc(O)c1)c1nc2ccccc2[nH]1 | i
O=[N+]([O-])c1cc(F)c(N2CCCC2)cc1N1CCN(S(=O)(=O)c2ccccc2)CC1 | i
CCN(CC)C(=O)COc1ccc(-c2nnc(N3CCOCC3)c3ccccc23)cc1 | i
Fc1cccc(F)c1CN1CCN(C/C=C/c2ccccc2)CC1 | i
COc1ccc(Nc2nc(N)nc(CN(C)C3CCCCC3)n2)cc1 | i
Cc1cc(I)ccc1S(=O)(=O)NCCCN1CCOCC1 | +
COc1cc(C)c(CN2CCN(Cc3ccc4c(c3)OCO4)CC2)cc1C | +
O=[N+]([O-])c1ccccc1S(=O)(=O)N1CCN(c2ccc(Cl)cc2)CC1 | i
CC1CCCN(C2CCN(Cc3ccccc3)CC2)C1 (configuration not stated) | i
CN(c1ccc(C(=O)NC2CCCCCC2)cc1)S(=O)(=O)c1ccccc1 | +
